According to PubChem BioAssay AID588348 (Broad Institute, 2011):
Hit rate of the full screen: of about 1,300 compounds, fewer than 10 were called active.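 The calls were made as follows: active = fitted half-maximal dose AC50 no more than ten times the top valid tested dose, with luminescence dropping as dose rises; inconclusive = poor fit, or flat fit with 30 to 70% inhibition; inactive = the rest, signal increases included.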 The list is a sample of the results.

test: luciferase inhibitors in kinase-free ADP detection – biochemical, luminescence, cherry-pick, set 02, artefact control for Dyrk1A inhibitor project, dose response (AID 588348); conditions: ADP-Glo luciferase artifact assay, no Dyrk1A; series mostly up to 12 µM

**Q.** With `COc1c(O)cc2oc(-c3ccc(O)c(O)c3)cc(=O)c2c1O` as the molecule, how does the outcome read?
**A.** The outcome was “inactive”.

**Q.** For `CCN(CC)c1ccc(NC(=O)CCc2nnc3ccc(N4CCCCC4)nn23)c(C)c1`, which outcome is on record?
**A.** The outcome was “inactive”.

**Q.** Which outcome does the source give for `CCOC(=O)Cn1c(-c2cccnc2Cl)nc2ccccc21` here?
**A.** The outcome was “inactive”.

**Q.** For `Cc1cc(/C=N/Nc2ccc([N+](=O)[O-])cn2)c(C)n1-c1cccc(C(=O)O)c1`, which outcome is on record?
**A.** The outcome was “inactive”.

**Q.** For `Cc1noc(C)c1-c1ccc2ncnc(NC(C)c3ccco3)c2c1` (configuration not stated), which outcome is on record?
**A.** Its outcome is “inactive”.

**Q.** For `COc1ccc2c(Cl)c(C(=O)NCc3ccco3)sc2c1`, which outcome is on record?
**A.** The outcome was “inactive”.

**Q.** For `Cc1cccc(-c2nc(Nc3ccc(O)cc3)c3ccccc3n2)c1`, which outcome is on record?
**A.** The outcome was “inactive”.

**Q.** Which outcome does the source give for `Oc1ccc(-c2nc3ccccc3nc2-c2ccc(O)cc2O)c(O)c1` here?
**A.** Its outcome is “inactive”.

**Q.** With `Oc1ccc(-c2[nH]ncc2-c2nc3ccccc3s2)c(O)c1` as the molecule, how does the outcome read?
**A.** Its outcome is “inactive”.

**Q.** For `NC(=S)c1ccc(C(N)=S)o1`, which outcome is on record?
**A.** The outcome was “inactive”.

**Q.** With `Nc1nonc1-n1nnc(C(=O)N/N=C\c2ccncc2)c1CN1CCCCC1` as the molecule, how does the outcome read?
**A.** Its outcome is “inactive”.

**Q.** With `C=C(C)Cn1c(N2CCN(CC)CC2)nc2c1c(=O)[nH]c(=O)n2C` as the molecule, how does the outcome read?
**A.** The outcome was “inactive”.

**Q.** For `Nc1nc(SCc2ccc([N+](=O)[O-])cc2)c2ncn(C3OC(CO)C(O)C3O)c2n1` (configuration not stated), which outcome is on record?
**A.** Its outcome is “inactive”.

**Q.** For `Nc1nc(NCCCN2CCOCC2)nc(Nc2ccccc2)c1[N+](=O)[O-]`, which outcome is on record?
**A.** Its outcome is “inactive”.

**Q.** With `Cc1ccc(/C=C(\C#N)C(=O)Nc2cccc3ncccc23)o1` as the molecule, how does the outcome read?
**A.** The outcome was “inactive”.

**Q.** Which outcome does the source give for `CC(=O)Oc1ccc2c(c1)C(=O)c1ccccc1C2=O` here?
**A.** The outcome was “inactive”.

**Q.** With `CCc1cc2c(NC3CCCC3)ncnc2s1` as the molecule, how does the outcome read?
**A.** The outcome was “inactive”.

**Q.** For `COc1ccc(S(=O)(=O)N(C)C[C@H]2Oc3ccc(NS(=O)(=O)c4cccs4)cc3CC(=O)N([C@H](C)CO)C[C@H]2C)cc1`, which outcome is on record?
**A.** The outcome was “inactive”.

**Q.** With `COc1ccc2oc(N)c(C=O)c(=O)c2c1` as the molecule, how does the outcome read?
**A.** Its outcome is “inactive”.

**Q.** With `COc1ccc2[nH]c(C)c(CCN(Cc3cccs3)C(=S)Nc3ccccc3OC)c2c1` as the molecule, how does the outcome read?
**A.** The outcome was “inactive”.

**Q.** With `NS(=O)(=O)c1ccc(-c2ccc(/C=C3\SC(=O)NC3=O)o2)cc1` as the molecule, how does the outcome read?
**A.** The outcome was “inactive”.

**Q.** With `O=C(NC(Nc1nc2ccc([N+](=O)[O-])cc2s1)(C(F)(F)F)C(F)(F)F)c1ccccc1` as the molecule, how does the outcome read?
**A.** Its outcome is “inactive”.

**Q.** Which outcome does the source give for `O=C1/C(=C/c2ccc3c(c2)OCO3)Oc2cc(OCC(=O)N3CC(O)C[C@H]3C(=O)O)ccc21` (some centres not stated) here?
**A.** Its outcome is “inactive”.

**Q.** For `CCOc1cc(/C=C2\SC(N3CCCCC3)=NC2=O)ccc1O`, which outcome is on record?
**A.** Its outcome is “inactive”.

**Q.** With `CCc1n[nH]c(=S)n1/N=C/c1c[nH]c2ccc(Br)cc12` as the molecule, how does the outcome read?
**A.** The outcome was “inactive”.

**Q.** Which outcome does the source give for `CC(=O)C1C(c2ccc(Cl)cc2)NC(=O)NC1(O)C(F)(F)F` (configuration not stated) here?
**A.** Its outcome is “inactive”.

**Q.** For `CC(=O)Nc1cccc(-c2cnc3ccccc3n2)c1`, which outcome is on record?
**A.** Its outcome is “inactive”.

**Q.** With `Oc1ccc(-c2csc(Nc3cccnc3)n2)cc1` as the molecule, how does the outcome read?
**A.** Its outcome is “inactive”.

**Q.** For `CCOCCCNC(=O)C(NC(=O)c1ccc(=O)[nH]c1)c1ccc(Cl)cc1` (configuration not stated), which outcome is on record?
**A.** Its outcome is “inactive”.

**Q.** For `CN1c2ccc(C=O)c3c(C=O)ccc(c23)N(C)C1(C)C`, which outcome is on record?
**A.** Its outcome is “inactive”.

**Q.** For `O=C1N=C(N2CCc3ccccc3C2)S/C1=C\c1ccc(O)cc1`, which outcome is on record?
**A.** The outcome was “inactive”.

**Q.** With `O=C(NCCc1ccccc1)C1CCN(S(=O)(=O)c2ccc(Br)s2)CC1` as the molecule, how does the outcome read?
**A.** Its outcome is “inactive”.

**Q.** Which outcome does the source give for `CCn1c(NC(=O)c2ccccc2)c(-c2cccs2)c(=O)c2ccccc21` here?
**A.** Its outcome is “inactive”.

**Q.** With `COc1cccc(C(=O)NNC(=O)/C=C/c2ccccc2)c1` as the molecule, how does the outcome read?
**A.** The outcome was “inactive”.

**Q.** With `C[C@@H]1O[C@@H](OC[C@H]2O[C@@H](Oc3c(-c4ccc(O)cc4)oc4cc(O)cc(O)c4c3=O)[C@H](O)[C@@H](O)[C@@H]2O)[C@H](O)[C@H](O)[C@H]1O` as the molecule, how does the outcome read?
**A.** Its outcome is “inactive”.

**Q.** Which outcome does the source give for `Cc1noc(NS(=O)(=O)c2ccc(NC(=O)c3oc4ccc(F)cc4c3C)cc2)c1C` here?
**A.** Its outcome is “inactive”.

**Q.** With `COc1cc(O)c2c(=O)c3c(O)c(O)ccc3oc2c1OC` as the molecule, how does the outcome read?
**A.** Its outcome is “inactive”.
